This is an account of results in PubChem BioAssay AID632 (National Center for Advancing Translational Sciences (NCATS), 2007).

Structures are written as SMILES. The list shows a part of the results. Calls of active or inactive are those of the source.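 How the source made its calls: active means compound lowering the Hsp90 and TPR2A binding signal, whether or not the linker counterscreen also flagged it as an artifact; inactive means the rest.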

The test deals with Hsp90 C-terminal peptide / TPR2A co-chaperone interaction. Description: Confirmation Concentration-Response Assay and Counterscreen for Disrupters of an Hsp90 Co-Chaperone Interaction. To be noted: AlphaScreen TPR2A-His6 / biotin-Hsp90 peptide binding; at 46 µM (top of the series) unless noted. The source says: NIH Chemical Genomics Center [NCGC] NIH Molecular Libraries Screening Centers Network [MLSCN] MLSCN Grant: X01 MH077625-01 NCGC Assay Overview: Hsp90 (heat shock protein 90) is the essential molecular chaperone and it accounts for 1-2% of all cytosolic proteins and is critical for the activity of diverse cellular proteins that are involved in a variety of cellular processes, including development, cell cycle, and steroid hormone signaling. Its client proteins include signaling kinases such as IGF1R, Akt, v-Src, Raf-1; regulators of cell survival such as Bcr-Abl; and transcription factors such as mutated p53, estrogen and progesterone receptors. Hsp90 has emerged as an important target for cancer treatment due to its essential role in maintaining transformation and regulating the function of oncogenic signaling proteins. The in vivo function of Hsp90 is regulated by the binding and hydrolysis of ATP at its N-terminal. Geldanamycin binds to ATP site and inhibit Hsp90 function. Geldanamycin and its analogues are under clinical trials in cancer patients. […] This domain contains the binding site for tetratricopeptide repeat (TPR) domains on HOP (Hsp Organizing Protein). TPR is a structural motif used by a significant number of cochaperones by which the in vivo function of Hsp90 is regulated. TPR2A on HOP binds specifically to MEEVD motif of the C-terminal of Hsp90. […]
NCGC Assay Protocol Summary: The assay was performed to confirm activity from an initial qHTS screen, and to counterscreen for alpha screen platform artifacts. All samples were reordered, as powders when available, and sample material was evaluated for impurities and/or incorrect molecular mass at NCGC. […] Plates were read on EnVision (PerkinElmer, Boston, MA).TPR2A-His6 was produced using a bacteria expression system and purified using a well developed method (Ghosh et al., 2000). […] TPR2A-His6 binding to biotin-Hsp90 will bring streptavidin donor beads and nickel chelate acceptor beads (PerkinElmer) together and can be measured by Alpha reading by EnVision (PerkinElmer). […]
For the compound `Oc1c(C(c2ccccn2)N2CCOCC2)ccc2cccnc12` (stereo not drawn), the activity, negative = inhibition is -99.8% [alpha-screen platform artifact] (active).

With `Cc1nnc2[nH]c(=O)n(C)c(=O)c2n1`, the activity, negative = inhibition was 5.91% [at 40 µM] (inactive).

As for `CCOC(=O)c1c(NC(=O)CSc2nnc(Cc3csc(N)n3)n2C)sc(C)c1C`, the activity, negative = inhibition was -99.5% [alpha-screen platform artifact] (active).
